Source: PubChem BioAssay AID1159580 (chemical genetic matrix, 2015)
About 2,000 (36%) of roughly 5,500 compounds were called active. Another 18% or so got no clear call; they are omitted. Rule as the data show it: active = normalized growth mostly below about 0.91 (no sharp cut-off); inconclusive = no clear call, values can overlap the other calls; inactive = mostly above about 0.92. Some of the results follow.

Test: chemical genetic growth profiling, strain panel (AID 1159580);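 also: tested at 20 µM; growth read once vehicle control cultures reached saturation at 30 °C; 1 = growth at the plate median or of vehicle wells; lower values mean less growth of the strain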
Conditions: growth OD
[1] = S. cerevisiae deletion strains, locus YAL013W, strain DEP1, active compounds read low
[2] = S. cerevisiae deletion strains, locus YCL061C, strain MRC1, active compounds read low
[3] = S. cerevisiae deletion strains, locus YDR150W, strain NUM1, active compounds read low
[4] = S. cerevisiae deletion strains, locus YGR078C, strain PAC10, active compounds read low
[5] = S. cerevisiae deletion strains, locus YJL187C, strain SWE1, active compounds read low
[6] = S. cerevisiae deletion strains, locus YJR075W, strain HOC1, active compounds read low
[7] = S. cerevisiae deletion strains, locus YMR263W, strain SAP30, active compounds read low
[8] = S. cerevisiae deletion strains, locus YMR307W, strain GAS1, active compounds read low
[9] = S. cerevisiae deletion strains, locus YNL322C, strain KRE1, active compounds read low
[10] = S. cerevisiae deletion strains, locus YPL055C, strain LGE1, active compounds read low
[11] = S. cerevisiae deletion strains, locus YPL241C, strain CIN2, active compounds read low
[12] = S. cerevisiae deletion strains, locus YAL040C, strain CLN3, active compounds read low
[13] = S. cerevisiae deletion strains, locus YCL061C, strain MRC1 (second series), active compounds read low
[14] = S. cerevisiae deletion strains, locus YDR363W, strain ESC2, active compounds read low
[15] = S. cerevisiae deletion strains, locus YER002W, strain NOP16, active compounds read low
[16] = S. cerevisiae deletion strains, locus YNL175C, strain NOP13, active compounds read low
[17] = S. cerevisiae deletion strains, locus YNL197C, strain WHI3, active compounds read low
[18] = S. cerevisiae deletion strains, locus YNL224C, strain SQS1, active compounds read low
[19] = S. cerevisiae deletion strains, locus YOR083W, strain WHI5 (second series), active compounds read low

Measured: normalized growth

CC(OCc1ccccc1)C(NC(=O)OC(C)(C)C)C(N)=O (stereo not given)
inactive: [1] 0.998 | S. cerevisiae deletion strains, locus YBR229C, strain ROT2, active compounds read low 0.994 | [2] 0.993 | S. cerevisiae deletion strains, locus YDL101C, strain DUN1, active compounds read low 0.993 | S. cerevisiae deletion strains, locus YDL134C, strain PPH21, active compounds read low 0.994 | [3] 0.985 | S. cerevisiae deletion strains, locus YEL061C, strain CIN8, active compounds read low 0.988 | [4] 0.997 | S. cerevisiae deletion strains, locus YHR030C, strain SLT2, active compounds read low 0.903 | S. cerevisiae deletion strains, locus YHR087W, strain rtc3, active compounds read low 0.988 | [5] 1 | S. cerevisiae deletion strains, locus YJR043C, strain POL32, active compounds read low 0.974 | [6] 1.02 | S. cerevisiae deletion strains, locus YLR039C, strain RIC1, active compounds read low 0.977 | S. cerevisiae deletion strains, locus YLR058C, strain SHM2 (second series), active compounds read low 1 | S. cerevisiae deletion strains, locus YLR085C, strain ARP6, active compounds read low 1.02 | S. cerevisiae deletion strains, locus YLR262C, strain YPT6, active compounds read low 0.864 | S. cerevisiae deletion strains, locus YML094W, strain GIM5, active compounds read low 1.04 | S. cerevisiae deletion strains, locus YMR219W, strain ESC1, active compounds read low 0.991 | [7] 0.976 | [8] 1.07 | S. cerevisiae deletion strains, locus YNL153C, strain GIM3, active compounds read low 0.998 | S. cerevisiae deletion strains, locus YNL298W, strain CLA4 (second series), active compounds read low 0.974 | [9] 0.985 | S. cerevisiae deletion strains, locus YNR030W, strain Alg12, active compounds read low 0.961 | [10] 1.02 | [11] 1 | S. cerevisiae deletion strains, locus YPR135W, strain CTF4, active compounds read low 0.9 | S. cerevisiae strains, strain wild type, active compounds read low 0.971

COc1cc(-c2ccc(=O)[nH]n2)ccc1OC(F)F
inactive: [12] 0.975 | [13] 1.01 | [14] 0.997 | [15] 1 | [4] 1.01 | [6] 1 | [8] 0.995 | S. cerevisiae deletion strains, locus YNL128W, strain TEP1, active compounds read low 1.01 | [16] 1.03 | [17] 0.994 | [18] 1.01 | [9] 0.997 | [19] 1.02 | [10] 1.02 | [11] 1

Cn1ccnc1
inactive: [1] 1.01 | [12] 1.01 | [13] 1 | [3] 1 | [14] 1.01 | [15] 1 | [4] 1.01 | [7] 1.01 | [8] 1 | [16] 1 | [17] 1 | [18] 1.01 | [19] 1.02 | [10] 1

CC(CC(=O)C(O)C(C)(C)O)C1C(=O)CC2(C)C3=CCC4C(C)(C)C(OC5OCC(O)C(O)C5O)CCC45CC35C(O)CC12C (stereo not given)
inactive: S. cerevisiae deletion strains, locus YAL021C, strain ccr4, active compounds read low 1.01 | S. cerevisiae deletion strains, locus YAL026C, strain drs2, active compounds read low 1.01 | S. cerevisiae deletion strains, locus YAL030W, strain snc1, active compounds read low 1.01 | S. cerevisiae deletion strains, locus YBL061C, strain skt5, active compounds read low 1.01 | S. cerevisiae deletion strains, locus YBR009C, strain hhf1, active compounds read low 1.01 | S. cerevisiae deletion strains, locus YBR023C, strain chs3, active compounds read low 1.02 | S. cerevisiae deletion strains, locus YBR171W, strain sec66, active compounds read low 1.03 | S. cerevisiae deletion strains, locus YBR231C, strain swc5, active compounds read low 1.01 | S. cerevisiae deletion strains, locus YBR279W, strain paf1, active compounds read low 1.02 | S. cerevisiae deletion strains, locus YCL011C, strain gbp2, active compounds read low 1.01 | S. cerevisiae deletion strains, locus YCL016C, strain dcc1, active compounds read low 1.01 | [2] 1.01 | S. cerevisiae deletion strains, locus YCL069W, strain vba3, active compounds read low 1 | S. cerevisiae deletion strains, locus YCR088W, strain abp1, active compounds read low 1.02 | S. cerevisiae deletion strains, locus YDL005C, strain med2, active compounds read low 1.01 | S. cerevisiae deletion strains, locus YDL040C, strain nat1, active compounds read low 1.02 | S. cerevisiae deletion strains, locus YDR001C, strain nth1, active compounds read low 1.01 | S. cerevisiae deletion strains, locus YDR069C, strain doa4, active compounds read low 1.01 | S. cerevisiae deletion strains, locus YDR137W, strain rgp1, active compounds read low 0.974 | S. cerevisiae deletion strains, locus YDR159W, strain sac3, active compounds read low 1.02 | S. cerevisiae deletion strains, locus YDR195W, strain ref2 0.987 | S. cerevisiae deletion strains, locus YDR297W, strain sur2, active compounds read low 1.01 | S. cerevisiae deletion strains, locus YDR334W, strain swr1, active compounds read low 1.02 | S. cerevisiae deletion strains, locus YDR335W, strain msn5, active compounds read low 1.02 | S. cerevisiae deletion strains, locus YDR392W, strain spt3, active compounds read low 1.04 | S. cerevisiae deletion strains, locus YEL003W, strain gim4, active compounds read low 1.01 | S. cerevisiae deletion strains, locus YEL037C, strain rad23, active compounds read low 1.07 | S. cerevisiae deletion strains, locus YEL061C, strain CIN8 (second series), active compounds read low 1.01 | S. cerevisiae deletion strains, locus YER015W, strain faa2, active compounds read low 1.01 | S. cerevisiae deletion strains, locus YER016W, strain bim1, active compounds read low 1.02 | S. cerevisiae deletion strains, locus YER111C, strain swi4, active compounds read low 1.01 | S. cerevisiae deletion strains, locus YER155C, strain BEM2 (second series), active compounds read low 1.02 | S. cerevisiae deletion strains, locus YFR010W, strain ubp6, active compounds read low 1.01 | S. cerevisiae deletion strains, locus YGL167C, strain pmr1, active compounds read low 1.01 | S. cerevisiae deletion strains, locus YGL173C, strain kem1, active compounds read low 1.03 | S. cerevisiae deletion strains, locus YGL227W, strain vid30, active compounds read low 1.01 | S. cerevisiae deletion strains, locus YGL240W, strain doc1, active compounds read low 1.01 | S. cerevisiae deletion strains, locus YGL253W, strain hxk2, active compounds read low 1.02 | S. cerevisiae deletion strains, locus YHR013C, strain ard1, active compounds read low 1.02 | S. cerevisiae deletion strains, locus YHR027C, strain rpn1, active compounds read low 1.01 | S. cerevisiae deletion strains, locus YHR142W, strain chs7, active compounds read low 1 | S. cerevisiae deletion strains, locus YJL092W, strain hpr5, active compounds read low 1.02 | S. cerevisiae deletion strains, locus YJL095W, strain BCK1 (second series), active compounds read low 1.01 | S. cerevisiae deletion strains, locus YJL115W, strain asf1, active compounds read low 1.01 | S. cerevisiae deletion strains, locus YJL129C, strain trk1, active compounds read low 1.02 | S. cerevisiae deletion strains, locus YJL154C, strain vps35, active compounds read low 1.02 | S. cerevisiae deletion strains, locus YJL164C, strain tpk1, active compounds read low 1.03 | S. cerevisiae deletion strains, locus YJL166W, strain qcr8, active compounds read low 1.01 | [5] 1.01 | S. cerevisiae deletion strains, locus YKL160W, strain elf1, active compounds read low 1.01 | S. cerevisiae deletion strains, locus YKR026C, strain gcn3, active compounds read low 1.02 | S. cerevisiae deletion strains, locus YKR091W, strain srl3, active compounds read low 1.02 | S. cerevisiae deletion strains, locus YLL001W, strain dnm1, active compounds read low 1.03 | S. cerevisiae deletion strains, locus YLL026W, active compounds read low 1.02 | S. cerevisiae deletion strains, locus YLL041C, strain sdh2, active compounds read low 1.01 | S. cerevisiae deletion strains, locus YLR027C, strain aat2, active compounds read low 1 | S. cerevisiae deletion strains, locus YLR221C, strain rsa3, active compounds read low 1.01 | S. cerevisiae deletion strains, locus YLR258W, strain gsy2, active compounds read low 1.02 | S. cerevisiae deletion strains, locus YLR262C, strain YPT6 (second series), active compounds read low 1.02 | S. cerevisiae deletion strains, locus YLR320W, strain mms22, active compounds read low 1.03 | S. cerevisiae deletion strains, locus YLR342W, strain FKS1, active compounds read low 1.01 | S. cerevisiae deletion strains, locus YLR357W, strain rsc2, active compounds read low 1.02 | S. cerevisiae deletion strains, locus YLR370C, strain arc18, active compounds read low 0.995 | S. cerevisiae deletion strains, locus YLR384C, strain iki3, active compounds read low 1.01 | S. cerevisiae deletion strains, locus YML120C, strain ndi1, active compounds read low 1.02 | S. cerevisiae deletion strains, locus YMR058W, strain fet3, active compounds read low 1.01 | S. cerevisiae deletion strains, locus YMR125W, strain sto1, active compounds read low 1.03 | S. cerevisiae deletion strains, locus YMR129W, active compounds read low 1.01 | S. cerevisiae deletion strains, locus YMR205C, strain PFK2, active compounds read low 1.02 | S. cerevisiae deletion strains, locus YMR231W, strain pep5, active compounds read low 1 | S. cerevisiae deletion strains, locus YNL071W, strain lat1, active compounds read low 1.01 | S. cerevisiae deletion strains, locus YNL209W, strain ssb2, active compounds read low 1.01 | S. cerevisiae deletion strains, locus YNL248C, strain rpa49, active compounds read low 1.01 | S. cerevisiae deletion strains, locus YNL322C, strain KRE1 (second series), active compounds read low 1.01 | S. cerevisiae deletion strains, locus YNR049C, strain mso1, active compounds read low 1.02 | S. cerevisiae deletion strains, locus YOR001W, strain rrp6, active compounds read low 1.01 | S. cerevisiae deletion strains, locus YOR070C, strain gyp1, active compounds read low 1.01 | S. cerevisiae deletion strains, locus YOR080W, strain dia2, active compounds read low 1.02 | S. cerevisiae deletion strains, locus YOR083W, strain WHI5, active compounds read low 1.02 | S. cerevisiae deletion strains, locus YOR106W, strain vam3, active compounds read low 1 | S. cerevisiae deletion strains, locus YOR265W, strain rbl2, active compounds read low 1.01 | S. cerevisiae deletion strains, locus YOR270C, strain vph1, active compounds read low 1.02 | S. cerevisiae deletion strains, locus YOR290C, strain snf2, active compounds read low 1.02 | S. cerevisiae deletion strains, locus YPL051W, strain arl3, active compounds read low 1.01 | S. cerevisiae deletion strains, locus YPL078C, strain atp4, active compounds read low 1.02 | S. cerevisiae deletion strains, locus YPL106C, strain sse1, active compounds read low 1 | S. cerevisiae deletion strains, locus YPL240C, strain hsp82, active compounds read low 1.02
